In PubChem BioAssay AID504339 (National Center for Advancing Translational Sciences (NCATS), 2011):
Among all 390,000 compounds or so, about 17,000 (4.4%) were called active. A call without a number means that no potency is given here. Roughly 8% stayed inconclusive and do not appear here. The call rests on the fitted dose curve; in most records, active means well fitted inhibition curve with a large enough effect; inconclusive means small, poorly fitted or top-dose-only effect; inactive means no such curve, though single readings can be large or run the other way. This excerpt belongs to a sample that is enriched for actives.

biological target: Lysine-specific demethylase 4A (Homo sapiens) (UniProt O75164); assay: qHTS Assay for Inhibitors of JMJD2A-Tudor Domain; conditions: AlphaScreen JMJD2A-Tudor / H3K4me3 peptide binding; series mostly up to 114 µM; further: nearly all actives have a fitted effect of over 50% in size
Potency means the concentration at half of the fitted maximal effect.

Lysine-specific demethylase 4A (Homo sapiens), sequence (O75164 whole entry, looked up, the tested form may be a part): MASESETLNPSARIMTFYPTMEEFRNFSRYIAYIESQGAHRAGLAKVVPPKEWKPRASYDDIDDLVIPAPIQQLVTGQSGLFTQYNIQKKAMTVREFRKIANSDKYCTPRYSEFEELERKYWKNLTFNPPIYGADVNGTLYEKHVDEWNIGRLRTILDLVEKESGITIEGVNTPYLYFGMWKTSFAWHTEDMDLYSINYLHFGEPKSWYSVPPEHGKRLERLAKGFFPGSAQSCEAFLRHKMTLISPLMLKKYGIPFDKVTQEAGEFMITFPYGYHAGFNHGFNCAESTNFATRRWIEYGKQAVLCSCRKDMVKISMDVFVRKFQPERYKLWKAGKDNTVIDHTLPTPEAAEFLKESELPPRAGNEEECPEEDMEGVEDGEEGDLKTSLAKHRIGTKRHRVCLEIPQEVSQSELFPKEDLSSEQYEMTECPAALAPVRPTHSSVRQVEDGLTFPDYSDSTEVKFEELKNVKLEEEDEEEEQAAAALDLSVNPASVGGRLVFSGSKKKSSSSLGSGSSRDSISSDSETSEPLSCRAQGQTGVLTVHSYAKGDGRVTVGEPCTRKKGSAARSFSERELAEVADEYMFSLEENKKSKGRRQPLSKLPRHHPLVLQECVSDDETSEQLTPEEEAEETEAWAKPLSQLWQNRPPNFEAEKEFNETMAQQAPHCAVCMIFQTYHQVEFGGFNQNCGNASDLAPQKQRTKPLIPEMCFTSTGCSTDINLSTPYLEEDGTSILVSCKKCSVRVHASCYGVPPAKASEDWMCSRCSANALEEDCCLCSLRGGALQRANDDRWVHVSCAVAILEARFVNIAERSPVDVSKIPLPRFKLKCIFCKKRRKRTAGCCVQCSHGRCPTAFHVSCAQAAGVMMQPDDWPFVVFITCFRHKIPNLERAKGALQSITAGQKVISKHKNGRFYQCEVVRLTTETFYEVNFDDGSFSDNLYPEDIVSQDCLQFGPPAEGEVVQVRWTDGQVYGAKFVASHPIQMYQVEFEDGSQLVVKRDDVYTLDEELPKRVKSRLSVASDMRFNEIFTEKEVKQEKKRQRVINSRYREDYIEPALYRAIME

Row | Compound | Potency
1 | O=C(Cn1cc(SCc2cccc(Cl)c2)c2ccccc21)N1CCCCC1 | inactive
2 | O=C(CC(c1cccs1)N1Cc2ccccc2C1=O)Nc1ccc(F)cc1F (centres undefined) | inactive
3 | Cc1ccc(OC(=O)CSc2nnc(-c3cccs3)o2)cc1 | inactive
4 | CCc1nn(CC(=O)NCC(C)c2ccccc2)c(=O)c2cc3occc3n12 (centres undefined) | inactive
5 | COc1cc(-c2cc3n(C)c(C)c(CCC(=O)Nc4ccc(F)cc4)c(=O)n3n2)cc(OC)c1OC | inactive
6 | COC(=O)c1ccc(-c2nc3cc(NC(C)=O)ccc3o2)cc1 | inactive
7 | CCN1CCN(CCCCOc2ccccc2F)CC1 | 0.794 µM (active)
8 | Cc1cc(C)cc(NC(c2nnc(-c3cccc(F)c3)o2)c2ccc(F)cc2Cl)c1 (centres undefined) | inactive
9 | CCN(CCCNC(=O)Cn1ncc2c([nH]c3ccccc32)c1=O)c1cccc(C)c1 | inactive
10 | Cc1cc(/C=N/NC(N)=O)c(C)n1C1CCCCC1 | inactive
11 | COCCCNC(=S)NC(=O)c1ccc([N+](=O)[O-])cc1 | inactive
12 | Cc1cccc(N2CCN(C(=O)c3ccc(Nc4nc5ccccc5n5nnnc45)cc3)CC2)c1C | inactive
13 | Cc1cc(C)n(-c2nnc(N3CCN(c4ccccc4)CC3)nn2)n1 | 50.1 µM (active)
14 | COc1ccc(C(=O)c2oc3ccccc3c2NC(=O)COc2cccc(C)c2)cc1 | inactive
15 | Cc1ccc(OCCOCCOc2ccc(Br)cc2/C=N\NC(=O)c2ccncc2)cc1 | inactive
16 | CC(OC(=O)c1ccc(Cl)cc1O)C(=O)NCCC1=CCCCC1 (centres undefined) | inactive
17 | COc1ccc(CNC(=O)c2cc3c(=O)[nH]c4ccccc4c3s2)cc1 | inactive
18 | Cc1nnc(SCC2=C(C(=O)O)N3C(=O)C(NC(=O)Cn4nc(C)c(Cl)c4C)C3SC2)s1 (centres undefined) | inactive
19 | C#CCOCCOCCOCCNc1nc(N2CCN(C(=O)[C@H](C(C)C)n3cc(CCO)nn3)CC2)nc(N2CCN(C(=O)[C@H](C(C)C)n3cc(CCO)nn3)CC2)n1 | inactive
20 | CCC(=O)N1CCc2cc(S(=O)(=O)NC(Cc3ccccc3)C(=O)NCc3ccccc3)ccc21 (centres undefined) | inactive
21 | CNCC(O)CN1CCN(c2ccccc2OC)CC1 (centres undefined) | inactive
22 | Cc1ccc(NC(=S)Nc2ncccc2C)c(C)c1 | 56.2 µM (active)
23 | CCN(c1ncnc2c1cnn2-c1ccc(C)cc1)C1CCCCC1 | inactive
24 | COC(=O)c1cnc(Nc2cc(C)ccc2OC)c2ccccc12 | inactive
25 | COc1ccccc1NC1=NC(c2ccc(Cl)cc2)N=C(N)N1 (centres undefined) | inactive
26 | O=C(/C=C/c1ccccc1[N+](=O)[O-])OCC(=O)N1CCCC1 | inactive

Row | Compound | Potency
27 | Cc1cc(NC(=O)c2ccc(-c3ccc(Cl)cc3)o2)cc(-c2nc3ncccc3o2)c1O | inactive
28 | COc1cc(/C=N/NC(=O)c2ccoc2C)ccc1OCCN1CCCCC1 | inactive
29 | O=c1cc(COc2cccc(C(F)(F)F)c2)nc2sc3c(n12)CCCC3 | inactive
30 | CCN1C(=O)[C@@H]2[C@@H](c3ccc(-c4ccc(OC)cc4)c(OC)c3)N3CCC[C@@]3(C(=O)OC)[C@@H]2C1=O | inactive
31 | COc1ccc(Cl)cc1NC(=O)CCC(=O)c1ccc(C)cc1 | inactive
32 | S=c1[nH]nc(COc2ccccc2)n1-c1ccccc1 | 12.6 µM (active)
33 | COc1ccccc1CNC(=O)C(=O)NCC(c1ccco1)S(=O)(=O)c1ccc(F)cc1 (centres undefined) | inactive
34 | COc1ccccc1NC(=S)N1CCN(C(c2ccccc2)c2ccccc2)CC1 | inactive
35 | C/C=C/c1ccc(OCC(O)CN2CCCCCCC2)c(OC)c1 (centres undefined) | 3.16 µM (active)
36 | Oc1ccc(-c2nc3ccc(Cl)cn3c2Nc2ccc3c(c2)OCO3)cc1 | inactive
37 | Cc1ccc(-c2nc(Cn3c(=O)cc(-c4ccccc4)c4c(C)nn(C)c43)c(C)o2)cc1 | inactive
38 | CCOc1ccc(Nc2ncnc3scc(-c4ccc(OC)cc4)c23)cc1 | inactive
39 | CCn1cc(C(=O)OCC(=O)Nc2cc(C)cc(C)c2)c(=O)c2ccc(C)nc21 | inactive
40 | Cc1ccccc1-c1n[nH]c(=S)n1C | 7.08 µM (active)
41 | CC1CCCC(N2CCN(C(=O)c3ccc(F)cc3)CC2)C1 (centres undefined) | 10 µM (active)
42 | CCC(CC)C(=O)N1CCN(c2cccc(C)c2C)CC1 | inactive
43 | CC(=O)N=c1ncn(CC(COC(C)=O)OC(C)=O)c2nc[nH]c12 (centres undefined) | inactive
44 | Cc1ccccc1NC(=O)Cn1c(=O)n(CC2CCC(C(=O)NCCc3ccccc3)CC2)c(=O)c2ccccc21 (centres undefined) | inactive
45 | CN(Cc1ccccc1)c1ccc(-c2nc(-c3ccccc3)no2)cc1[N+](=O)[O-] | inactive
46 | COCCCn1c(Cc2csc(Nc3cccc(Cl)c3)n2)nnc1SCC(=O)OC1CCCCC1 | 44.7 µM (active)
47 | COc1ccc([C@H]2CC(=O)C=C(c3ccc(CO)cc3)C2)cc1 | 28.2 µM (active)
48 | Cc1ccc(-c2n[nH]c(=S)n2/N=C/c2cc3c(cc2[N+](=O)[O-])OCO3)cc1 | 10 µM (active)
49 | Cn1c(=O)c2c(SCC(=O)NCC3CCCO3)nc(-c3ccccc3F)nc2n(C)c1=O (centres undefined) | inactive
50 | CCCNC(=O)C1CCN(c2nc3ccc(C)cc3[nH]2)CC1 | inactive
51 | COc1ccc(CNC(=O)c2ccc3c(O)c(S(=O)(=O)c4ccccc4)c(=O)[nH]c3c2)cc1 | inactive
52 | O=C(NCc1cccnc1)C(=O)NCC(c1cccnc1)N1CCN(c2ccccc2)CC1 (centres undefined) | inactive

Row | Compound | Potency
53 | Cc1cc(C)cc(-n2ccnc2SCC(=O)Nc2nc3ccccc3s2)c1 | inactive
54 | COc1ccc(NC(=O)CN(C)C(=O)c2ccc(NC3CC3)c([N+](=O)[O-])c2)cc1 | inactive
55 | COc1ccc(OC)c(-c2noc(N3CCN(c4cc(Cl)ccc4C)CC3)n2)c1 | inactive
56 | Cc1ccccc1NC(=O)CSC(=O)c1ccccc1 | 89.1 µM (active)
57 | COc1cccc(C(=O)Nc2ccc3oc(-c4ccc5ccccc5c4)nc3c2)c1 | inactive
58 | COc1ccc(Nc2ncc(C(=O)Nc3cc(C)ccc3OC)c3ccccc23)cc1 | inactive
59 | Cc1ccc(OCCSc2nc(-c3cccs3)nc3cc(=O)[nH]n23)cc1Cl | inactive
60 | CCc1nc2ccc(C(=O)N3CCN(c4cc(Cl)ccc4C)CC3)cc2nc1CC | inactive
61 | Cc1cccc(C(=O)N2CCc3c([nH]c4ccccc34)C2CC(C)C)n1 (centres undefined) | inactive
62 | Cc1cccc(C(=O)N2CCc3cc(CNC(=O)Cc4ccc(F)cc4)ccc32)c1 | inactive
63 | CC(=O)N1CCN(C(=O)c2cc(-c3ccc(C)o3)nc3ccccc23)CC1 | inactive
64 | COc1ccc(-c2cn3c(C)c(C(=O)Nc4cc(C)cc(C)c4)sc3n2)cc1 | inactive
65 | CCCn1c2ccccc2c2cnn(CC(=O)NCC3CCN(Cc4ccc(C)cc4)CC3)c(=O)c21 | inactive
66 | Cc1ccc(S(=O)(=O)NCCSc2ccccc2)cc1[N+](=O)[O-] | inactive
67 | CCCC(=O)Nc1cc2nn(-c3ccccc3)nc2cc1C | inactive
68 | O=C(c1cn2ccccc2n1)N1CCc2c([nH]c3ccccc23)C1c1ccccn1 (centres undefined) | inactive
69 | CCC1CCCCN1C(=S)Nc1ccc(S(=O)(=O)Nc2ncccn2)cc1 (centres undefined) | 100 µM (active)
70 | COCCCNC(NC(=O)c1ccc(C)cc1)C(Cl)(Cl)Cl (centres undefined) | inactive
71 | COc1ccc(-c2cc3ncccc3cn2)cc1 | inactive
72 | COc1cc(C2C3=C(CCCC3=O)OC3=C2C(=O)CCC3)ccc1OCC(=O)Nc1ccccc1 | inactive
73 | Cn1c(CC2Sc3ccccc3NC2=O)nnc1SCC(=O)c1ccc(Cl)cc1 (centres undefined) | 25.1 µM (active)
74 | CCCC(=O)C1=C(N(C)c2ccccc2)CC(C)(C)C(C(=O)OC)C1=O (centres undefined) | inactive
75 | Cc1ccc(OCCn2c(CNc3ccccc3C)nc3ccccc32)cc1 | inactive
76 | CCOc1ccccc1C(=O)Nc1ccc2c(c1)N(C)C(=O)c1ccccc1S2 | inactive
77 | O=C(CNC(=O)c1ccc2ccccc2c1)Nc1ncccc1O | 79.4 µM (active)
78 | CCCCNC(=O)C1CCC(CNS(=O)(=O)c2ccc(NC(C)=O)cc2)CC1 (centres undefined) | inactive

Row | Compound | Potency
79 | COc1ccc(-c2onc(C)c2C)cc1S(=O)(=O)NCCc1ccccc1 | inactive
80 | COc1cc2ccccc2cc1C(=O)Nc1cccc(-c2nc3ccccc3o2)c1 | inactive
81 | Cc1ccc(CN2CCC(CNC(=O)c3cnn(-c4ccc(C)cc4)c3C3CCN(C(=O)OC(C)(C)C)CC3)CC2)cc1 | inactive
82 | Cc1c(NC(=O)C(C)(C)C)cccc1-c1nc2ccccc2s1 | inactive
83 | CN(C)CCCn1c(SCc2ccc(Cl)cc2)nnc1-c1ccncc1 | 20 µM (active)
84 | O=c1[nH]c2ccccc2s1 | inactive
85 | COc1ccccc1C(=O)OCc1cc(=O)n2nc(-c3cccs3)sc2n1 | inactive
86 | COc1ccc(CNc2nc(NCc3ccc(OC)cc3)c3ncn(C4CCCC4)c3n2)cc1 | inactive
87 | CCCCC(=O)OC1=CN(Cc2ccccc2)S(=O)(=O)c2ccccc21 | inactive
88 | COc1ccc(OCC(=O)NNC(=O)C2CCC2)cc1 | inactive
89 | Cc1cc(NC(=O)C2CCC(CNS(=O)(=O)c3ccc(Br)s3)CC2)ccc1Br (centres undefined) | inactive
90 | OCCNc1nc2ccccc2n1-c1ncnc2sc3c(c12)CCC3 | inactive
91 | Cc1ccc(Cl)cc1N1CCN(C(=O)CN2C(=O)COc3ccc(S(=O)(=O)N4CCOCC4)cc32)CC1 | inactive
92 | Cc1cc2nn(-c3ccc(Cl)cc3)nc2cc1NC(=O)C(C)C | inactive
93 | CCC(=O)N1CCc2cc(CNC(=O)Nc3ccccc3Cl)ccc21 | inactive
94 | CCCC(C(=O)OCCN(CC)CC)(c1ccccc1)c1ccccc1 | inactive
95 | COc1ccc(N2CCN(Cc3nnc(-c4ccccc4)o3)CC2)cc1 | inactive
96 | CCOC(=O)c1cc2c(=O)n3ccccc3nc2n(CC2CCCO2)c1=NC(=O)c1ccccc1Br (centres undefined) | inactive
97 | CCOC(=O)c1nnn(CC(=O)NC(=O)Nc2ccccc2F)c1C(=O)OCC | inactive
98 | Cc1cccc(N2CCN(Cc3c(C)n(C)n(-c4ccccc4)c3=O)CC2)c1C | inactive
99 | COc1ccc(CNC(=O)c2cc3c(-c4ccccc4F)nn(C)c3s2)c(OC)c1 | inactive
100 | CCN(CC)S(=O)(=O)c1ccc(NC(=O)c2cccnc2Cl)c(NC(=O)c2cccnc2Cl)c1 | 31.6 µM (active)
101 | Cc1cccc(C)c1NC(=O)CSc1nc2c([nH]1)c(=O)n(C)c(=O)n2C | inactive
102 | O=C(CSc1nccn1-c1ccc(F)cc1)Nc1cccc2ccccc12 | 28.2 µM (active)
103 | Cc1ccc(S(=O)(=O)N2CCCC(C(=O)N3CCN(C)CC3)C2)cc1 (centres undefined) | 2.82 µM (active)
104 | CC(C(=O)NC1CCS(=O)(=O)C1)N1C(=O)/C(=C/c2ccc(Cl)cc2)SC1=S (centres undefined) | 56.2 µM (active)
